Laboratory results taken from PubChem BioAssay (NCATS).
Records with an inconclusive call do not appear. Active and inactive are the calls of the source. Unless noted, the call rests on the fitted dose curve; in most records, active means well fitted curve in the direction sought with a large enough effect; inconclusive means small, poorly fitted or top-dose-only effect, or another doubt; inactive means no such curve, though single readings can be large; an effect the other way counts as inactive or inconclusive.

What was measured:
[1] = molecular target: Lysosomal acid glucosylceramidase (Homo sapiens) (UniProt P04062); assay: Glucocerebrosidase-p2 (AID 348; in the data active means potency below about 10 µM; further: potency means the concentration at half of the fitted maximal effect); conditions: purified GBA, blue fluorogenic substrate, 40 min
Sequence of Lysosomal acid glucosylceramidase (Homo sapiens) (P04062 whole entry, looked up): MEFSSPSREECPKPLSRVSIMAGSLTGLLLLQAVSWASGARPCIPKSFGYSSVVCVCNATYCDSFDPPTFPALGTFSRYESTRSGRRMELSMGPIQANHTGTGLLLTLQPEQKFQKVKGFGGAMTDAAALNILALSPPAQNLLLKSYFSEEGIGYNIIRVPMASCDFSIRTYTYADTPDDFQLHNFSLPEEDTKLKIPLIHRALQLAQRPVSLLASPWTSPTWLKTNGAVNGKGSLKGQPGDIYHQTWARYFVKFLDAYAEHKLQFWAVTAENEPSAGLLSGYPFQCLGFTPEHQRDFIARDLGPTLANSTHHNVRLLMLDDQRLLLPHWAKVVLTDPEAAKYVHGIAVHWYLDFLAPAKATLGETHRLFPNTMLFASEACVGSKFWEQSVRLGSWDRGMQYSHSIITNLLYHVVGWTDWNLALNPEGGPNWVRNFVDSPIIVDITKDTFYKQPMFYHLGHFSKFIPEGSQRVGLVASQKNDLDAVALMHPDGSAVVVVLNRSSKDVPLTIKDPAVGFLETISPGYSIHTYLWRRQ
In short: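 Compounds titrated from 0.6 nM upwards against 0.2 nM enzyme in pH 5.9 citric acid/KH2PO4, taurocholate, tween-20; blue fluorogenic substrate 80 uM, 40 min room temperature, stopped and read Ex 365/Em 440 for AC50.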

[2] = AP1 Signaling Pathway (AID 357; active means well fitted curve in either direction with a large enough effect, not every such curve was filed as active;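 further: ME-180 reporter cells stimulated with EGF at its EC50 level; on the % scale 0 is the no-effect control and ±100 the full control effect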); conditions: ME-180 AP-1-bla reporter, EGF-induced, beta-lactamase ratio, 5 h; at 7.69 µM (top of the series) unless noted
In short: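 Read-out was the 460nm/530nm emission ratio (excitation 405nm) after CCF4 loading for 2.5 hours at room temperature. Cells carried an AP-1-driven beta-lactamase reporter, were stimulated with EC50 EGF plus compound for 5 hours, and AC50 values came from titrations.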

[3] = molecular target: Cytochrome P450 1A2 (Homo sapiens) (UniProt P05177); assay: p450-cyp1a2 (AID 410; calls by dose curve; further: potency means the concentration at half of the fitted maximal effect); conditions: recombinant CYP1A2, luciferin-ME demethylation, luminescence; series mostly up to 57 µM
Sequence of Cytochrome P450 1A2 (Homo sapiens) (P05177 whole entry, looked up): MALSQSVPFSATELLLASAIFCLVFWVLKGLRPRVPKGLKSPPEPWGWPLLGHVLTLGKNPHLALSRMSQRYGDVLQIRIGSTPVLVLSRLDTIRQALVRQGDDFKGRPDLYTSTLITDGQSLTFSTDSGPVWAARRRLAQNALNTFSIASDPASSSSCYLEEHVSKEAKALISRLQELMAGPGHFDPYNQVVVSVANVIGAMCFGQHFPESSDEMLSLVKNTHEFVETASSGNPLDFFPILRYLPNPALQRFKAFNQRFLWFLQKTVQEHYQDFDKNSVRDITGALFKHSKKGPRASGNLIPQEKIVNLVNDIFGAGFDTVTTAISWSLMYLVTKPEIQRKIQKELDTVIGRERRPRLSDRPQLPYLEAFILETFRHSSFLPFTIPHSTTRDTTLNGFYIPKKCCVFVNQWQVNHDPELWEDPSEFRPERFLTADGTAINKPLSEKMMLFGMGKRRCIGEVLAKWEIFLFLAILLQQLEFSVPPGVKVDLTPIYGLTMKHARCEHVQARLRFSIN
In short: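 Human CYP1A2 (20nM) demethylated Luciferin-ME at its Km (100uM) in 100mM KPO4. After 10 min compound preincubation, NADPH regeneration ran the reaction 60 min at room temperature. Luciferin was read by luminescence, normalized to 57 uM furafylline.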

[4] = NFAT Signaling Pathway (AID 444; active means well fitted curve in either direction with a large enough effect, not every such curve was filed as active;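 further: carbachol stimulus at about its EC50 of 1 µM final; on the % scale 0 is the no-effect control and ±100 the full control effect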); conditions: Jurkat NFAT-bla M1, carbachol, beta-lactamase ratio, 5 h; at 7.69 µM (top of the series) unless noted
In short: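 Jurkat cells with NFAT-driven β-lactamase reporter and co-expressed M1 receptor, stimulated with carbachol (final 1 uM, ~EC50), compound titration, 5 h at 37 °C. CCF4 loaded 1 h at RT; 460/530 nm ratio gave %activity and AC50.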

[5] = molecular target: Glucocorticoid receptor (Homo sapiens) (UniProt P04150); assay: GR-GFP Redistribution (AID 450;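 active means compounds whose dose series gives a full or clear partial fitted curve of increased nuclear translocation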; further: potency means the concentration at half of the fitted maximal effect); conditions: U2OS GR-GFP nuclear translocation, laser cytometry, 2 h
Sequence of Glucocorticoid receptor (Homo sapiens) (P04150 whole entry, looked up, the tested form may be a part): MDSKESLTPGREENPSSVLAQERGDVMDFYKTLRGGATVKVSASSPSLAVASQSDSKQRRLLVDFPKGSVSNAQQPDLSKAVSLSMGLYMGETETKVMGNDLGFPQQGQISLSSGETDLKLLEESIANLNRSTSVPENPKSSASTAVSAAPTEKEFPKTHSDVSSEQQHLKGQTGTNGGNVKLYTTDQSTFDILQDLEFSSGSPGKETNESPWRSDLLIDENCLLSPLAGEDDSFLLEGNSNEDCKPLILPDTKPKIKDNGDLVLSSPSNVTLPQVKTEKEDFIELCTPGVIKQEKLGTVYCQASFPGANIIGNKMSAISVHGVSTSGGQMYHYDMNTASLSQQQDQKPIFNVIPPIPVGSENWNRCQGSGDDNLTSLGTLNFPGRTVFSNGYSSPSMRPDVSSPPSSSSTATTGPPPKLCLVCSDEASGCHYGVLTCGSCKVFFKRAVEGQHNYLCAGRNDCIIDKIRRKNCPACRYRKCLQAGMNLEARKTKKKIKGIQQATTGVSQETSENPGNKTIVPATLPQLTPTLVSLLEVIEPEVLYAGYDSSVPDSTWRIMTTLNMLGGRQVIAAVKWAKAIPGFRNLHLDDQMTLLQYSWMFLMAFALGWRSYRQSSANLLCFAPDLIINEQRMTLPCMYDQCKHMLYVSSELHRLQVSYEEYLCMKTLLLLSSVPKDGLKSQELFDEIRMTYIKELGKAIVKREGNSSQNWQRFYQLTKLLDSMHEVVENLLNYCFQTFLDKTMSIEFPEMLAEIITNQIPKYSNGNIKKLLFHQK

[6] = molecular target: Glucocorticoid receptor (Homo sapiens) (UniProt P04150); assay: GR-EFC Redistribution (AID 451; calls by dose curve; further: potency means the concentration at half of the fitted maximal effect); conditions: CHO-K1 GR-EFC translocation, beta-gal luminescence, 2 h
In short: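 CHO-K1 cells expressing nuclear EA and GR-ED fragments of b-gal; compounds titrated up to 46 uM final, 2 h at 37 C. GR nuclear translocation read as complemented b-gal luminescence after 1 h RT detection.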

[7] = molecular target: 3',5'-cyclic-AMP phosphodiesterase 4B (Homo sapiens) (UniProt Q07343); assay: qHTS Assay for Inhibitors of PDE-IV (AID 607; active means well fitted activation curve with a large enough effect in the main read-out, with a control signal flat, not every such curve was filed as active; further: % of control where 0% means no effect); conditions: HEK293 ACTOne CNG channel cells, membrane potential fluorescence; series mostly up to 22.9 µM
Sequence of 3',5'-cyclic-AMP phosphodiesterase 4B (Homo sapiens) (Q07343 whole entry, looked up): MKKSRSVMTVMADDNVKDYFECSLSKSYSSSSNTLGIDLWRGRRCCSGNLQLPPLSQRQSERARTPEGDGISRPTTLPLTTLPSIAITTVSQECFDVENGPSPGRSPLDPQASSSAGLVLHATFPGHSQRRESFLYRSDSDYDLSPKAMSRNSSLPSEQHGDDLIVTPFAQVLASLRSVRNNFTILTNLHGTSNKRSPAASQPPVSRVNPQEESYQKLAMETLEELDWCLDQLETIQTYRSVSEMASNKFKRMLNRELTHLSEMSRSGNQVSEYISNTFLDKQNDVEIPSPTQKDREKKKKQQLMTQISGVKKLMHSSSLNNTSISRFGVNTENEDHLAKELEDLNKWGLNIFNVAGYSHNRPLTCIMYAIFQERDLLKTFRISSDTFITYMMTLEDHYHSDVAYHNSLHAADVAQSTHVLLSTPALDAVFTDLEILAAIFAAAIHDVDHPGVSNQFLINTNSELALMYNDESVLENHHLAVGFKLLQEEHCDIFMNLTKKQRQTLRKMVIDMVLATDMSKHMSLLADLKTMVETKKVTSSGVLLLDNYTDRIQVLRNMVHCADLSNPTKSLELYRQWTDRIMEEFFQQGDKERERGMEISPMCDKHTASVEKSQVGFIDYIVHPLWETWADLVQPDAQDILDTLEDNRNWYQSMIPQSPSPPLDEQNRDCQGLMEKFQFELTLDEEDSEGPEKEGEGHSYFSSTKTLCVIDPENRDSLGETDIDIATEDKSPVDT
In short: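 HEK293 ACTOne cells with CNG channel (1000/well), endogenous PDE4; membrane potential dye, compounds up to 22.9 uM final. Fluorescence Ex 535/Em 590; RO 20-1724 (100 uM final) as reference.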

[8] = molecular target: Cytochrome P450 3A4 (Homo sapiens) (UniProt P08684); assay: qHTS Assay for Activators of Cytochrome P450 3A4 (AID 885); conditions: recombinant CYP3A4, Luciferin-PPXE luminescence, 60 min; series mostly up to 57.1 µM; further: nearly all actives have a fitted effect of over 65% in size
In short: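 Human CYP3A4 (20 nM) with Luciferin-PPXE at 25 uM (its KM) in 200 mM KPO4; 10 min compound preincubation, then NADPH regeneration and 60 min reaction at RT. Luciferin read by luminescence; normalized to 57 uM ketoconazole full inhibition.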

[9] = qHTS Assay for Identification of Small Molecule Agonists for Hypoxia Response Element Signaling Pathway (AID 914; active means well fitted activation curve with a large enough effect in the signal ratio, with a control signal flat, not every such curve was filed as active; the % refers to the signal ratio; further: potency means the concentration at half of the fitted maximal effect); conditions: ME-180 HRE-bla reporter, beta-lactamase ratio, CoCl2, 17 h; activation: active compounds read high
In short: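 HRE-bla ME-180 cells with beta-lactamase reporter under hypoxia response element, compounds with EC50 CoCl2 for 17 hours at 37 C. CCF4 substrate, 460nm/530nm emission ratio gave %Activity; AC50 from titration series.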

[10] = molecular target: Dual specificity protein kinase CLK4 (Homo sapiens) (UniProt Q9HAZ1); assay: qHTS Assay for Inhibitors of CDC-like Kinase 4 (Kinase-Glo Assay) (AID 1770); conditions: recombinant Clk4, Kinase-Glo ATP depletion luminescence; series mostly up to 66.7 µM; further: on the % scale 0 is the no-effect control and ±100 the full control effect; nearly all actives have a fitted effect of over 65% in size
Sequence of Dual specificity protein kinase CLK4 (Homo sapiens) (Q9HAZ1 whole entry, looked up): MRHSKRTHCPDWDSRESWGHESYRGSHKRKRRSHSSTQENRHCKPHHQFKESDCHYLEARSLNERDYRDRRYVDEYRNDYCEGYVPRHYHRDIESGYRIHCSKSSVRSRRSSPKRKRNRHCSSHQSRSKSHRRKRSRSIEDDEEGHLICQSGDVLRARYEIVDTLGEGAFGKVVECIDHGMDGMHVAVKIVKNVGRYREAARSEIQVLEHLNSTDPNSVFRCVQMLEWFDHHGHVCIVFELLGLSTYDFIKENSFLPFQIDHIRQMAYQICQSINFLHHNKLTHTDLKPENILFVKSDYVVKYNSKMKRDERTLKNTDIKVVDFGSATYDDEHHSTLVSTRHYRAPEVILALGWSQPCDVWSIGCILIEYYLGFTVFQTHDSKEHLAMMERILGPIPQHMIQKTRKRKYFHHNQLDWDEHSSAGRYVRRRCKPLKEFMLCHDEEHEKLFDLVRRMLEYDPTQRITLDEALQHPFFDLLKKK
In short: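 Luminescent ATP-depletion read-out (Kinase-Glo) after 4.5 h room-temperature reaction of Clk4 (25 nM final) with RS peptide (100 uM) and ATP (1 uM), pH 7.5 Tris buffer with MgCl2 and DTT.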

[11] = molecular target: Dual specificity protein kinase CLK4 (Homo sapiens) (UniProt Q9HAZ1); assay: qHTS Assay for Inhibitors of CDC-like Kinase 4 (ADP-Glo Assay) (AID 1771); conditions: recombinant CLK4, ADP-Glo luminescence; series mostly up to 80 µM; further: on the % scale 0 is the no-effect control and ±100 the full control effect; nearly all actives have a fitted effect of over 70% in size
In short: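 Clk4 (25 nM) was incubated 1 hr at room temperature with 100 uM RS repeat peptide and 1 uM ATP in buffer with 2 mM MgCl2, 0.5 mM EGTA, 2.5 mM DTT. ADP formed was quantified by ADP-Glo luminescence.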

[12] = molecular target: Rap guanine nucleotide exchange factor 3 (Homo sapiens) (UniProt O95398); assay: Confirmatory qHTS for antagonist of cAMP-regulated guanine nucleotide exchange factor 3 (EPAC1) (AID 1645880); conditions: EPAC1 Rap1B-BODIPY-GDP exchange, fluorescence; activity, negative = inhibition: at 115 µM (top of the series); further: nearly all actives have a fitted effect of over 55% in size; further: potency means the concentration at half of the fitted maximal effect;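 on activity, negative = inhibition: plate controls were DMSO only for no effect and full effect of the ATA control for full effect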
Sequence of Rap guanine nucleotide exchange factor 3 (Homo sapiens) (O95398 whole entry, looked up): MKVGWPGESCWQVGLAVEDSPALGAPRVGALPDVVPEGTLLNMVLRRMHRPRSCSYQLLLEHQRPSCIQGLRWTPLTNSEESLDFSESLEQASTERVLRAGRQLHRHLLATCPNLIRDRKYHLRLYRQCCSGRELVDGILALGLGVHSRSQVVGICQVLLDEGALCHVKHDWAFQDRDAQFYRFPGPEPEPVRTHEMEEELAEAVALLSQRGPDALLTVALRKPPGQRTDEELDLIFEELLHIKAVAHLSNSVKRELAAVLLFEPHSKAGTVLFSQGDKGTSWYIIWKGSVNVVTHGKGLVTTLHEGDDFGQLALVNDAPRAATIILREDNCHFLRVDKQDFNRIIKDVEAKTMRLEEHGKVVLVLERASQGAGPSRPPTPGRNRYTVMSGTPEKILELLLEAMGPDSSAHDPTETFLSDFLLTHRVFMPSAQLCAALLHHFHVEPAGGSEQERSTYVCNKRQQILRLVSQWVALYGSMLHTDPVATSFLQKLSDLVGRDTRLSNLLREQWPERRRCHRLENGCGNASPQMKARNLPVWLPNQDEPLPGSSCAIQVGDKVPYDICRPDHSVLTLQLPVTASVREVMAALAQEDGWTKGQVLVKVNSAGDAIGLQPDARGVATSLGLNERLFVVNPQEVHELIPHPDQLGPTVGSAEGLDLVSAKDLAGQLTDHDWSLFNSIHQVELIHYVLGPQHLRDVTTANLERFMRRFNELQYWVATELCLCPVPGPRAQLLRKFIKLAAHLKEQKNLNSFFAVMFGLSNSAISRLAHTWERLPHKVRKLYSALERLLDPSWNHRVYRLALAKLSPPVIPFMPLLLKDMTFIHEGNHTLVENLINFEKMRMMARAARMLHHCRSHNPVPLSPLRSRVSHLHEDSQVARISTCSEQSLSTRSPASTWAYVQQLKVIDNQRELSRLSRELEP
In short: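 Nucleotide exchange uses 100 nM EPAC1, 250 nM RAP1B-BODIPY-GDP and 50 uM GDP, with compounds in a concentration-titration series. After 5 min at room temperature, fluorescence (480 nm ex/540 nm em) is read every 5 min for 30 min. Data are normalized to control ATA and DMSO.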

[13] = molecular target: Rap guanine nucleotide exchange factor 3 (Homo sapiens) (UniProt O95398); assay: Confirmatory qHTS for agonist of cAMP-regulated guanine nucleotide exchange factor 3 (EPAC1) (AID 1645881); conditions: EPAC1 Rap1B BODIPY-GDP exchange fluorescence; series mostly up to 154 µM; further: nearly all actives have a fitted effect of over 75% in size; further: potency means the concentration at half of the fitted maximal effect;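 on activation: EPAC1 catalysed release of BODIPY-GDP from Rap1B seen as fluorescence loss; 100% = effect of cAMP agonist control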
[14] = molecular target: Rap guanine nucleotide exchange factor 4 (Homo sapiens) (UniProt Q8WZA2); assay: Confirmatory qHTS for agonist of cAMP-regulated guanine nucleotide exchange factor 4 (EPAC2) (AID 1645884); conditions: EPAC2 GEF activity, Rap1B-BODIPY-GDP fluorescence; series mostly up to 154 µM;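 further: nucleotide exchange releases bodipy-GDP from Rap1 and this lowers its fluorescence; nearly all actives have a fitted effect of over 65% in size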; further: potency means the concentration at half of the fitted maximal effect; on activation: on the % scale 0 is the no-effect control and ±100 the full control effect
Sequence of Rap guanine nucleotide exchange factor 4 (Homo sapiens) (Q8WZA2 whole entry, looked up): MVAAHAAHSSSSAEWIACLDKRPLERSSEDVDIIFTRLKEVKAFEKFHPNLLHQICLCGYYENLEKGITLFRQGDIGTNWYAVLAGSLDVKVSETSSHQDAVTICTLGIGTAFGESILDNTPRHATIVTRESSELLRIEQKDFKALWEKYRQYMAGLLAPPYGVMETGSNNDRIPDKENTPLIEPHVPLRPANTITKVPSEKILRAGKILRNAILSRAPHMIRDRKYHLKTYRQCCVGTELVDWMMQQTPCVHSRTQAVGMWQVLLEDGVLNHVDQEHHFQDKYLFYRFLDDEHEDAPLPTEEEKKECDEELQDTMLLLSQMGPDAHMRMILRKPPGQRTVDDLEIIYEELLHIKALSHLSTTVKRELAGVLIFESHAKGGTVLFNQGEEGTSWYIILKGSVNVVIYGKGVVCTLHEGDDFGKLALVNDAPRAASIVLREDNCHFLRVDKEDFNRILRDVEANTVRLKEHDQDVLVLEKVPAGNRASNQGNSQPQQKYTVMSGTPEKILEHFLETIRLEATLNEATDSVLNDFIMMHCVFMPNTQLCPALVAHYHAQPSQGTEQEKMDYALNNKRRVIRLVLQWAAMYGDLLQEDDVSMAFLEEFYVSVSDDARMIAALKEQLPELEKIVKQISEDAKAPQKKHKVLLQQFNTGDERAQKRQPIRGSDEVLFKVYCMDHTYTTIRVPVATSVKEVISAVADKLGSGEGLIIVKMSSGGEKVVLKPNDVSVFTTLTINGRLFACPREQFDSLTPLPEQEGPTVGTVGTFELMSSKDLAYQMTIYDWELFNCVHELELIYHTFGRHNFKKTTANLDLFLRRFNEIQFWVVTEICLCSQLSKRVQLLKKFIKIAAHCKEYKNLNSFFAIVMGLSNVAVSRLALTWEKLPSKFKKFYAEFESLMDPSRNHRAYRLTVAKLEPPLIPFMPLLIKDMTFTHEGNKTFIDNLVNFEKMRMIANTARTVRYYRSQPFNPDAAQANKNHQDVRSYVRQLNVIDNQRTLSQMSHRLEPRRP

[15] = molecular target: Rap guanine nucleotide exchange factor 4 (Homo sapiens) (UniProt Q8WZA2); assay: Confirmatory qHTS for antagonist of cAMP-regulated guanine nucleotide exchange factor 4 (EPAC2) (AID 1645885); conditions: EPAC2 Rap1B-BODIPY-GDP exchange fluorescence, biochemical; series mostly up to 12.7 µM; further: nearly all actives have a fitted effect of over 25% in size; further: potency means the concentration at half of the fitted maximal effect
[16] = Stat Signaling Pathway (AID 446; active means well fitted curve in either direction with a large enough effect, not every such curve was filed as active;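 further: ME-180 cervical cancer cells given 40 pM IL-6 alongside compound; SIE-controlled beta-lactamase reporter measured as 460/530 nm FRET emission ratio; on the % scale 0 is the no-effect control and ±100 the full control effect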); conditions: ME-180 SIE beta-lactamase reporter, IL-6 stimulated, 5 h; series mostly up to 7.69 µM
In short: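 ME-180 cells carrying a SIE-driven beta-lactamase reporter are stimulated with 40 pM IL-6 for 5 h at 37C in the presence of compound. The 460/530 nm FRET substrate ratio is read after 2.5 h at RT. Data are normalised to 300 pM IL-6 and to 125 nM JAK inhibitor controls.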

[17] = molecular target: Dual specificity protein kinase CLK4 (Homo sapiens) (UniProt Q9HAZ1); assay: qHTS Assay for Inhibitors of CDC-like Kinase 4 (ADP-FP Assay) (AID 1795); conditions: Transcreener ADP fluorescence polarization; series mostly up to 50 µM;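 further: recombinant human CLK4 phosphorylating RS repeat peptide at 1 µM ATP; on the % scale 0 is the no-effect control and ±100 the full control effect; nearly all actives have a fitted effect of over 60% in size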
In short: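 Kinase activity was measured as ADP production using Transcreener orange tracer (4 nM) and ADP antibody (1 ug/mL) fluorescence polarization, with ADP calculated from a calibration curve. The 1 h reaction contained 6.25 nM Clk4, 1 uM ATP and 100 uM RS peptide at pH 7.5 with Mg2+.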

[18] = molecular target: Ubiquitin carboxyl-terminal hydrolase 1 (Homo sapiens) (UniProt O94782); assay: Inhibitors of USP1/UAF1: Pilot qHTS (AID 504865); conditions: purified USP1/UAF1, Ub-rhodamine cleavage fluorescence; series mostly up to 54.9 µM;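 further: rhodamine fluorescence freed from ubiquitin-rhodamine substrate followed over time; top concentration of the series differs between compounds; on the % scale 0 is the no-effect control and ±100 the full control effect; nearly all actives have a fitted effect of over 35% in size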
In short: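 Deubiquitinase activity followed as kinetic rhodamine fluorescence release from 150 nM Ub-Rho. 1 nM USP1/UAF1 with compound, after 15 min room-temperature preincubation, in HEPES pH 7.8 buffer containing TCEP, EDTA, BSA and Tween-20.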

[19] = molecular target: Rap guanine nucleotide exchange factor 3 (Homo sapiens) (UniProt O95398); assay: Counterscreen qHTS for antagonist of cAMP-regulated guanine nucleotide exchange factor 3 (EPAC1) (AID 1645888); conditions: Rap1B-BODIPY-GDP nucleotide exchange, fluorescence; series mostly up to 154 µM;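 further: fluorescence loss as bound BODIPY-GDP is released from Rap1B; % of control where 0% means no effect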
In short: (§1)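 Rap1B–BODIPY-GDP (250 nM) with 50 uM GDP; compounds pin-transferred to 9.74 nM–152 uM final (activator) or from 7.32 nM upwards (inhibitor). Fluorescence Ex/Em 480/540 nm read at 5 and 30 min, then after adding cAMP or buffer, at room temperature.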

[20] = molecular target: Tumor susceptibility gene 101 protein (Homo sapiens) (UniProt Q99816); assay: qHTS Assay for Iinhibitors of HIV-1 Budding by Blocking the Interaction of PTAP/TSG101: Hit Validation (AID 651600); conditions: PTAP peptide/TSG101 UEV interaction, biochemical assay; series mostly up to 57.5 µM; further: potency means the concentration at half of the fitted maximal effect; nearly all actives have a fitted effect of over 70% in size
In short: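 FITC-PTAP peptide (50 nM final) binding to Tsg101 binding domain (10 uM final) was measured by polarization after 20 min at r.t. with compounds, in 10 mM HEPES pH 7.5 buffer with 0.15 M NaCl and 0.01% Tween 20.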

[21] = molecular target: Rap guanine nucleotide exchange factor 3 (Homo sapiens) (UniProt O95398); assay: Counterscreen qHTS for agonist of cAMP-regulated guanine nucleotide exchange factor 3 (EPAC1) (AID 1645889); conditions: EPAC1 Rap1B-BODIPY-GDP exchange, fluorescence; series mostly up to 154 µM; further: potency means the concentration at half of the fitted maximal effect; nearly all actives have a fitted effect of over 40% in size
In short: as §1

CN1CCN(c2ncc3nc(-c4cn(C)c5ccccc45)c(=O)n(CCC#N)c3n2)CC1
active: Potency [3] 15.8 µM | Potency [9] 3.16 µM
inactive: Potency [1] > 11.4 µM | activity change, negative = inhibition [2] -1.18% | activity change, negative = inhibition [4] 23.5% | Potency [5] > 9.22 µM | Potency [6] > 46 µM | Potency [7] | outcome [8] | Potency [10] | Potency [11] | Potency [12] | Potency [13] | Potency [14] | Potency [15]

O=c1cnc2cnc(OCc3ccccc3)nc2n1CCc1ccccc1
active: Potency [15] 31.2 µM
inactive: Potency [1] > 11.4 µM | activity change, negative = inhibition [2] -5.47% | activity change, negative = inhibition [4] -27.9% | outcome [16] | Potency [5] > 9.22 µM | Potency [6] > 46 µM | Potency [7] | Potency [12] | Potency [13] | Potency [14]

CN1CCN(c2ncc3nc(-c4cccs4)c(=O)n(CCc4ccccc4)c3n2)CC1
active: Potency [3] 2.51 µM | Potency [9] 3.16 µM
inactive: Potency [1] > 11.4 µM | Potency [5] > 9.22 µM | Potency [6] > 46 µM | Potency [7] | outcome [8] | Potency [10] | Potency [11] | Potency [17] | Potency [18] | Potency [12] | Potency [13] | Potency [14] | Potency [15]

COc1ccc2cc(/C=C3\SC(=S)NC3=O)c(N3CCOCC3)nc2c1
inactive: Potency [13] | activation [14] 0.207% [at 17.1 µM, percent relative to cAMP agonist control] | activity change, negative = inhibition [19] 3.21% [at 30.8 µM]
active: Potency [12] 20 µM

CCN1C(=O)c2cccc3c(N)ccc(c23)C1=O
active: Potency [20] 2.06 µM | Potency [13] 100 µM | Potency [14] 100 µM | Potency [15] 75.7 µM | Potency [21] 35.5 µM
inactive: Potency [12]

O=C1c2cccc3c(O)ccc(c23)C(=O)N1Cc1ccco1
inactive: Potency [12]
active: Potency [20] 1.46 µM | Potency [13] 100 µM | Potency [14] 100 µM | Potency [15] 67.5 µM | Potency [21] 70.8 µM

Cc1cc2oc(=O)c(CC(=O)O)c(C)c2c2occ(C(C)(C)C)c12
inactive: Potency [12] | Potency [13] | Potency [14] | Potency [19]
